For nine compounds, composite z-score and z-score results are on record in PubChem BioAssay.

In assay [1] the test system is PRMT1 (protein arginine N-methyltransferase 1). Nature of the assay: PRMT1 binders on small-molecule microarrays, primary screen, biochemical, small-molecule microarray, 635 nm fluorescence (AID 1088).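 Further: binding of Prmt1 protein to compounds spotted on small-molecule microarray slides.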 The conditions noted are these: small-molecule microarray binding, higher = more signal.
Assay [2] in a line: yeast growth modulation, basal conditions, primary screen, YJM789 clinical isolate, OD600, 24 h (AID 1089).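 Further: growth of clinical yeast isolate S. cerevisiae YJM 789 seeded 1000 cells per well; test concentration not given here.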 The conditions noted are these: S. cerevisiae YJM789 growth, higher = more signal, called active from +8 up or from −8 down.
The nature of assay [3]: fission yeast growth modulation, primary screen, strain 972, OD600, 24 h, no modulator (AID 1090).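 Further: basal condition with compound alone and no growth modifier present; test concentration not given here.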 The settings on record: S. pombe 972 growth, higher = more signal, called active from +8 up or from −8 down.
Assay [4] can be described thus: S. cerevisiae growth modulation with rapamycin, primary screen, strain BY4716, OD600, 96 h (AID 1091). Further: test concentration not given here. The settings on record: higher = more signal, called active from +8 up or from −8 down.
The target in assay [5] is Torsin-1A-interacting protein 2 (Homo sapiens) (UniProt Q8NFQ8). Nature of the assay: LULL1 binders on small-molecule microarray, primary screen, cell lysate, human LULL1 lysate, 635/667 nm fluorescence (AID 1092).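 Further: probe is lysate of COS7 cells overexpressing human LULL1; score merges per-feature 667 nm fluorescence with signal-to-noise.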 The conditions noted are these: hLULL1 lysate binding, 635 nm fluorescence, higher = more signal.
Sequence of Torsin-1A-interacting protein 2 (Homo sapiens) (Q8NFQ8 whole entry, looked up): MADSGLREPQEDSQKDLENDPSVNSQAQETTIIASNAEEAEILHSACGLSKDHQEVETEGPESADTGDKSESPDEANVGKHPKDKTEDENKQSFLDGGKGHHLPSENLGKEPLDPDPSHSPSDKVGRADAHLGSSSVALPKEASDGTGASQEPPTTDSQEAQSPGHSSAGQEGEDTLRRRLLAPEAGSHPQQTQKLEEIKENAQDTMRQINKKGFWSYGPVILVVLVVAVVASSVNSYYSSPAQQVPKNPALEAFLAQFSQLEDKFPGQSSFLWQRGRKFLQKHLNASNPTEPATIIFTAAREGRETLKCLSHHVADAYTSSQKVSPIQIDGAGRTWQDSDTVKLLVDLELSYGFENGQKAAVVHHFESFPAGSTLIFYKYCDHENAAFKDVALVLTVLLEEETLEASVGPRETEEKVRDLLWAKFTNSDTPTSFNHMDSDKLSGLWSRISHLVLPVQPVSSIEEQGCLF
Assay [6] is described as follows: E. coli growth modulation, two-sided OD650, primary screen, E. coli filamentation project, strain DRC41, 24 h (AID 1093).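 Further: MC1000 strain lacking acrAB efflux and sulA so SOS filamentation is blocked; test concentration not given here.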 The conditions noted are these: OD650, 24 h, higher = more signal, called active from +8 up or from −8 down.
Assay [7] in a line: small-molecule microarray binders of probe aLefty2, primary screen, biochemical, biotinylated probe, 635/667 nm fluorescence (AID 1094).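 Further: score merges spot fluorescence near 667 nm with spot signal-to-noise ratio.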 The settings on record: higher = more signal.
For assay [8], the system named is Noggin (protein binding on small-molecule microarray). Kind of assay: Noggin binders on small-molecule microarray, primary screen, biochemical, 635/667 nm fluorescence (AID 1095).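 Further: score merges 667 nm feature fluorescence with signal to noise over triplicate slides.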 The settings on record: 635 nm fluorescence, higher = more signal.
The target in assay [9] is Neurogenic locus notch homolog protein 3 (Homo sapiens) (UniProt Q9UM47). Kind of assay: NOTCH3 binders on small-molecule microarray, primary screen, biochemical, 635/667 nm fluorescence (AID 1096). The conditions noted are these: NOTCH3 binding, 635 nm fluorescence, higher = more signal.
Sequence of Neurogenic locus notch homolog protein 3 (Homo sapiens) (Q9UM47 whole entry, looked up): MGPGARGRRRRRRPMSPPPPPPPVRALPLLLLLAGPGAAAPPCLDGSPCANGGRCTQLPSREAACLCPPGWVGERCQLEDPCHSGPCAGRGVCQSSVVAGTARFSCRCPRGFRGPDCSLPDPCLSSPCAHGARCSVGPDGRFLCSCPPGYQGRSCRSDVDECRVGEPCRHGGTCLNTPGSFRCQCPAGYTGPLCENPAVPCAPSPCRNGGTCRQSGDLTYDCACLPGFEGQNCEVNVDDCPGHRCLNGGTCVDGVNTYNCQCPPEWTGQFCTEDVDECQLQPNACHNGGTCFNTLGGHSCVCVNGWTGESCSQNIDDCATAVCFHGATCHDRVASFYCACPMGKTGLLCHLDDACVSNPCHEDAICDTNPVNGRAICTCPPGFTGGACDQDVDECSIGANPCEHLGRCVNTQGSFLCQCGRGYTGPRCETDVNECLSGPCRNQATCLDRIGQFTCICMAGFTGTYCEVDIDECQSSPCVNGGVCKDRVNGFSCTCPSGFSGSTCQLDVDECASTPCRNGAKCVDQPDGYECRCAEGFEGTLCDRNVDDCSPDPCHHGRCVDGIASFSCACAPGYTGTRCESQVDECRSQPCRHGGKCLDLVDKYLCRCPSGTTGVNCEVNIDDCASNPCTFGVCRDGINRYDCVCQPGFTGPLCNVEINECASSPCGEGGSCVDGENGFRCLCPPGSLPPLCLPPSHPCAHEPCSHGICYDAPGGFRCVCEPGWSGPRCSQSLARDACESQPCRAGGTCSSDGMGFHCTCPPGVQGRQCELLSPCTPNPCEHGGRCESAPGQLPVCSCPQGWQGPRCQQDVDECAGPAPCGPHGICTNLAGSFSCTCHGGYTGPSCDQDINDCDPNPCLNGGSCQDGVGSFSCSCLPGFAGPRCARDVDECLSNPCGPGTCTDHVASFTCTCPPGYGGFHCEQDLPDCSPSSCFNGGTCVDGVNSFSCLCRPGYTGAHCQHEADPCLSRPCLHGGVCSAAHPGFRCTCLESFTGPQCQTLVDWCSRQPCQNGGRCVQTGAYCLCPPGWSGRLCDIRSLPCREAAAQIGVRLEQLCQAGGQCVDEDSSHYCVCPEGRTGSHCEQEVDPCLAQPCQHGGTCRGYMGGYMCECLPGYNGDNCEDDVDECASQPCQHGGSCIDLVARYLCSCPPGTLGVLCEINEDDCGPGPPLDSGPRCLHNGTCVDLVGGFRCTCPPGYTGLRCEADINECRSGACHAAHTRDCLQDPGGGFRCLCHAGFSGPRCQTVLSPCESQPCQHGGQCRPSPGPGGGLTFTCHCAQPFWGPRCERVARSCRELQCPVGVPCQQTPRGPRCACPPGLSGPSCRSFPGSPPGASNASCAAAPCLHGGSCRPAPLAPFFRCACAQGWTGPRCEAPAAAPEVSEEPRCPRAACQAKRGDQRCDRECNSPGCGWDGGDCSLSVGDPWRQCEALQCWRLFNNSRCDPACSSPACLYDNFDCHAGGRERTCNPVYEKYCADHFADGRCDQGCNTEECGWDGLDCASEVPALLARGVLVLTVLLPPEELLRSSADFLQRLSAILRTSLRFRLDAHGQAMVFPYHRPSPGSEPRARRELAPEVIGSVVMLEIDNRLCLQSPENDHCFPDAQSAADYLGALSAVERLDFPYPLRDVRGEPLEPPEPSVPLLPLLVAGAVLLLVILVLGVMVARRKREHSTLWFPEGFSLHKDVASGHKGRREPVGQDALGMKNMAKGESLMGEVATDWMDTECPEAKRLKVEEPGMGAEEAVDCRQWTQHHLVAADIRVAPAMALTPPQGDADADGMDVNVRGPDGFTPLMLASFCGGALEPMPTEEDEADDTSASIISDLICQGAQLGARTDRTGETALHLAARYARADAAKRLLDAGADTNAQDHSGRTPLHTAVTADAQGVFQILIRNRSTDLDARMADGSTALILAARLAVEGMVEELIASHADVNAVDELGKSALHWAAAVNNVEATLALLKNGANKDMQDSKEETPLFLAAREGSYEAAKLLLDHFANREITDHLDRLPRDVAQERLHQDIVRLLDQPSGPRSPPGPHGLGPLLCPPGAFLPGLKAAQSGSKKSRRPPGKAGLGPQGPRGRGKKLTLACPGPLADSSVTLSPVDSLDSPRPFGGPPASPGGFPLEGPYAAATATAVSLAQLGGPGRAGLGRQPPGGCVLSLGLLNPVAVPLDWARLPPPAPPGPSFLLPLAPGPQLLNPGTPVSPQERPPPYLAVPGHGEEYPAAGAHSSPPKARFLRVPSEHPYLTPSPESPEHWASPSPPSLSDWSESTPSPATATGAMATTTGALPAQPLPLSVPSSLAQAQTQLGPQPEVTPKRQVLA
The nature of assay [10]: small-molecule microarray binders of probe aEGFR, primary screen, biochemical, biotinylated probe, 635/667 nm fluorescence (AID 1097).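 Further: probe is a biotinylated anti-EGFR antibody binding compounds printed on slides; score combines fluorescence near 667 nm and signal to noise of each spot.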 The settings on record: higher = more signal.
The test system of assay [11] is Plasmodium falciparum Sir2 (PF13_0152, Sir2A). Kind of assay: pfSir2 binders on small-molecule microarrays, primary screen, biochemical, small-molecule microarray, 635 nm fluorescence (AID 1098).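 Further: score merges spot fluorescence intensity with its signal-to-noise ratio.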 The conditions noted are these: small-molecule microarray binding, fluorescence 635 nm; higher = more signal.
Assay [12] is described as follows: small-molecule microarray binders of probe aDKK1, primary screen, biochemical, biotinylated probe, 635/667 nm fluorescence (AID 1099).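 Further: score merges 667nm spot fluorescence with signal to noise across triplicate slides; reference of the scale not given here.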 The conditions noted are these: higher = more signal.
The nature of assay [13]: small-molecule microarray binders of probe aCHRDL2, primary screen, biochemical, biotinylated probe, 635/667 nm fluorescence (AID 1100). The settings on record: higher = more signal.
Assay [14] in a line: splicing luciferase reporter signal modulators, primary screen, spliceosome inhibition project, cell-based, HEK293, splice +/- reporter (AID 1101).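 Further: HEK293 cells carrying a splicing-competent luciferase reporter gene; test concentration not given here.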 The settings on record: luminescence, 24 h, higher = more signal, called active from +8 up or from −8 down. Background: A reporter such as luciferase makes a cellular process visible.
The target of assay [15] is Fibroblast growth factor 10 (Homo sapiens) (UniProt O15520). Nature of the assay: FGF10 binders on small-molecule microarrays, primary screen, biochemical, small-molecule microarray, 635 nm fluorescence (AID 1102). The conditions noted are these: FGF10 binding, fluorescence 635 nm, higher = more signal.
Sequence of Fibroblast growth factor 10 (Homo sapiens) (O15520 whole entry, looked up): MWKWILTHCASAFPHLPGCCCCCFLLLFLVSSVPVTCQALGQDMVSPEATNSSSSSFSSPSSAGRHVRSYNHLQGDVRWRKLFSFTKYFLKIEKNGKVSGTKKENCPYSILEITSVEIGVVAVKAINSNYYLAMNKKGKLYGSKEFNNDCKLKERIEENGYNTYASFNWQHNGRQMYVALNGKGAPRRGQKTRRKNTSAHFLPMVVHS
In assay [16] the test system is glycogen synthase kinase-3 (GSK3A per assay name; protocol says GSK3B). Kind of assay: GSK3 binders on small-molecule microarrays, primary screen, biochemical, small-molecule microarray, 635 nm fluorescence, GSK3A (AID 1103). Further: the record names both GSK3A and GSK3B. The settings on record: small-molecule microarray binding, fluorescence 635 nm; higher = more signal.
Assay [17] concerns the target Epidermal growth factor receptor (Homo sapiens) (UniProt P00533). Nature of the assay: EGFR binders on small-molecule microarrays, primary screen, biochemical, small-molecule microarray, 635 nm fluorescence (AID 1104).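 Further: score merges 667 nm emission intensity with spot signal to noise over triplicate slides.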 The settings on record: EGFR binding, higher = more signal.
The target in assay [18] is Follistatin-related protein 3 (Homo sapiens) (UniProt O95633). Kind of assay: FSTL3 binders on small-molecule microarrays, primary screen, biochemical, small-molecule microarray, 635 nm fluorescence (AID 1105).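 Further: score merges emission near 667 nm and signal to noise per printed spot across three slides.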 The conditions noted are these: FSTL3 binding, higher = more signal.
Sequence of Follistatin-related protein 3 (Homo sapiens) (O95633 whole entry, looked up): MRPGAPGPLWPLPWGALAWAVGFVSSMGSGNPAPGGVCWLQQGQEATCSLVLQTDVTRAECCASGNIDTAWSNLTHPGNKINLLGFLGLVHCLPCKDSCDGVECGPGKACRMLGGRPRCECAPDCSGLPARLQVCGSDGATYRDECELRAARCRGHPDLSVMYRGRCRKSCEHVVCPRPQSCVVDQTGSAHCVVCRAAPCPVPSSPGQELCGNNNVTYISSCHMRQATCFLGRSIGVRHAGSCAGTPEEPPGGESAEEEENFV
Assay [19] addresses Dickkopf-related protein 1 (Homo sapiens) (UniProt O94907). Kind of assay: DKK1 binders on small-molecule microarrays, primary screen, biochemical, small-molecule microarray, 635 nm fluorescence scan (AID 1106).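 Further: score merges emission near 667 nm with signal to noise over three replicate slides.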 The settings on record: DKK1 binding, higher = more signal.
In assay [20] the test system is Inhibin beta A chain (activin A). Kind of assay: INHBA (activin A) binders on microarrays, primary screen, biochemical, small-molecule microarray, 635 nm fluorescence scan (AID 1107).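 Further: mouse activin A protein probed at 4.33 µg/mL on printed slides; score merges bound-protein fluorescence near 667 nm with spot signal-to-noise.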 The settings on record: small-molecule microarray binding, higher = more signal.

The source made the active and inactive calls.

Sequence of Dickkopf-related protein 1 (Homo sapiens) (O94907 whole entry, looked up): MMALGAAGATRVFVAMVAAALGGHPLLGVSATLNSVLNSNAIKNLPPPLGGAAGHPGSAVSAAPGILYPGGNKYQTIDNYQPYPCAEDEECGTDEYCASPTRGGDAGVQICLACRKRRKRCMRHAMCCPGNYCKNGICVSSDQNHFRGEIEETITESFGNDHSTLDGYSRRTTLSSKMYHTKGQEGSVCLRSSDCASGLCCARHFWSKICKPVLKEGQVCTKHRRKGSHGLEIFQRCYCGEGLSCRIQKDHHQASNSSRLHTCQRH
Sequence of Epidermal growth factor receptor (Homo sapiens) (P00533 whole entry, looked up): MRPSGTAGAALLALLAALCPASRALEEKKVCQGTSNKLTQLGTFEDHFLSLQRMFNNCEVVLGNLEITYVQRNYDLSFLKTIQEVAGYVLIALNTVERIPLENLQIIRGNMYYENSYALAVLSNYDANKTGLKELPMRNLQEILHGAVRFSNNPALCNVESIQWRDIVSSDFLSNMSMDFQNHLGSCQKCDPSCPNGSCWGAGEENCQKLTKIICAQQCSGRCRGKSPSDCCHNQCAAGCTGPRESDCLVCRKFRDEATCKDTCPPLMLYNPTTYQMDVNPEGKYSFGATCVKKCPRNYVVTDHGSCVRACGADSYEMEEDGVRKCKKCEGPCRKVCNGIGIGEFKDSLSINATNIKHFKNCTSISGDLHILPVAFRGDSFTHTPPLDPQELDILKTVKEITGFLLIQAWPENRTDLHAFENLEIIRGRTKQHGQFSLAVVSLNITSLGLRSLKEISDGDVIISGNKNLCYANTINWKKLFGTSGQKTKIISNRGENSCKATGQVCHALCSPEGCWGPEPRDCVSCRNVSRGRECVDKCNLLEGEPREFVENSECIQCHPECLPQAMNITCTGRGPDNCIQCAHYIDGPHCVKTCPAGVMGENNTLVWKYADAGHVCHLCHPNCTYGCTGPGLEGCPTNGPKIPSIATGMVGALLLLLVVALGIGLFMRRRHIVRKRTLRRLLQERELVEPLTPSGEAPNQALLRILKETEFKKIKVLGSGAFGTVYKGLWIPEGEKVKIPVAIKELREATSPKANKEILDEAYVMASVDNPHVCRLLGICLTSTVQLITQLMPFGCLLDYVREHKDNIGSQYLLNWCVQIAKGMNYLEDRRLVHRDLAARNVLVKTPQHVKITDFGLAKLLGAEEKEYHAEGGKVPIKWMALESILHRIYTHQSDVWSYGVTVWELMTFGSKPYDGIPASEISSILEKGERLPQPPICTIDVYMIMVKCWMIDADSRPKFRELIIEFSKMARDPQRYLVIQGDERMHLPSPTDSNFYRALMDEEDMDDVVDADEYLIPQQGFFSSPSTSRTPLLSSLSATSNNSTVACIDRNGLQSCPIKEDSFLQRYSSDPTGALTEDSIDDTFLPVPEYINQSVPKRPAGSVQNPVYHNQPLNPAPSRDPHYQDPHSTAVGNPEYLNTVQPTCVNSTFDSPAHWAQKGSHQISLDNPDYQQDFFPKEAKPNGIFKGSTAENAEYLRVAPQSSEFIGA

For `CCOc1ccc(N2C(=O)/C(=C/C=C/c3ccccc3OC)S(=O)(=O)C2c2cccc([N+](=O)[O-])c2)cc1` (stereo not given), the composite z-score is -0.167 in assay [1]; 0.236 in assay [5]; -0.0342 in assay [7]; 0.39 in assay [8]; 0.638 in assay [9]; -0.103 in [10]. The composite z-score is -0.379 in assay [11]; 0.0757 in assay [12]; 0.42 in [13]; 0.226 in [15]; 0.342 in assay [16]; 0.549 in assay [17]. Moreover, the composite z-score in [18] came to 0.393; in assay [19], 0.218; in assay [20], 0.61. Moreover, the z-score is -3.8 (inactive) in assay [2]; -3.13 (inactive) in assay [3]; 0.648 (inactive) in assay [4]; 0.841 (inactive) in [6]; 1.04 (inactive) in assay [14].
In the case of `COc1ccc(O[C@H]2C=C[C@@H](c3ccccc3)O[C@@H]2COC(=O)CCC(C)=NO[C@@H](C)c2cc(-c3c(C)cc(C)cc3C)no2)cc1`, the composite z-score in [1] is -0.225; in assay [5] it was -0.687; in [7], -0.219; in [8], -0.916; in assay [9], -2.17; in [10] it was -0.214. In addition, the composite z-score in assay [11] was -0.0775; in assay [12], -0.344; in assay [13], 0.268; in [15], -1.05; in assay [16], -2.04; in assay [17] it was -0.747. In addition, the figures for the composite z-score in [18], in assay [19] and in assay [20] were -1.39, -0.872 and 0.934, respectively. For the same compound, the z-score in assay [2] is -0.843 (inactive); in assay [3], 1.09 (inactive); in [4], -0.159 (inactive); in assay [6], -0.312 (inactive); in [14], -0.398 (inactive).
As for `CCc1cc2c(nc1CC)CCN(CCC(C)=NOC[C@@H](O)[C@H]1O[C@@H]3OC(C)(C)O[C@@H]3[C@H]1O)C2`, the composite z-score in assay [1] was 0.85; in [5], 0.767; in [7], -0.175; in [8], 0.276; in assay [9] it was 0.0003; in assay [10], -0.0343. The composite z-score in [11] is 0.569; in assay [12], -0.54; in assay [13], -0.32; in [15], 0.123; in assay [16], 0.175; in assay [17], 0.352. Moreover, the composite z-score worked out at 0.285 in [18], 0.453 in assay [19] and 0.963 in assay [20]. The z-score in [2] is -1.63 (inactive); in [3], 0.24 (inactive); in assay [4], -0.282 (inactive); in [6], 0.71 (inactive); in assay [14] it was -0.173 (inactive).
For the compound `CC(C)(C)OC(=O)CC[C@]1(C(=O)NCc2ccccc2)N=C(c2ccc(OCCCO)cc2)O[C@H]1c1ccccc1`, the composite z-score in assay [1] is 1.55; in assay [5], 3.71; in assay [7] it was -0.0354; in assay [8] it was 0.798; in assay [9] it was 0.97; in assay [10], -0.123. Also, the composite z-score in assay [11] is 1.73; in [12] it was -0.0749; in [13], 0.574; in [15] it was 0.686; in [16], 1.24; in assay [17] it was 0.0167. The composite z-score was -0.136 in assay [18], -0.402 in assay [19] and -0.285 in [20]. Moreover, the z-score is -0.105 (inactive) in [2]; 0.851 (inactive) in [3]; 1.64 (inactive) in assay [4]; 0.0596 (inactive) in assay [6]; 0.351 (inactive) in [14].
With `CC=CC1=C(CO)[C@H](O)[C@H]2O[C@H]2[C@H]1O`, the composite z-score is 1.23 in [1]; -0.0789 in assay [5]; -0.24 in assay [7]; 0.834 in assay [8]; 0.67 in assay [9]; -0.0382 in assay [10]. Further, the composite z-score in assay [11] is 0.412; in [12], -0.346; in [13] it was -0.786; in [15] it was 0.805; in assay [16], 1.23; in assay [17], 0.393. For the same compound, the composite z-score in assay [18] was 0.578; in assay [19] it was 1.07; in [20] it was -0.047. Moreover, the z-score is 0.505 (inactive) in assay [2]; 0.317 (inactive) in assay [3]; 1.12 (inactive) in [4]; 0.131 (inactive) in [6]; -0.383 (inactive) in assay [14].
Take `CN1C(=O)C2C=CC(C(O)C(c3ccccc3)c3ccccc3)N(NC(=O)OC(C)(C)C)C2C1=O` (stereo not given): the composite z-score is 1.42 in assay [1]; 3.35 in assay [5]; 0.59 in assay [7]; -0.168 in assay [8]; 1.09 in [9]; 0.311 in assay [10]. Also, the composite z-score came out at 1.46 in assay [11]; 1.21 in assay [12]; 1.22 in assay [13]; 1.03 in assay [15]; 1.12 in assay [16]; 0.341 in assay [17]. Besides, the figures for the composite z-score in assay [18], in [19] and in [20] were 1.24, 0.452 and -0.109, respectively. The z-score in assay [2] was -1.79 (inactive); in assay [3], -4.38 (inactive); in [4], -0.512 (inactive); in assay [6], -0.805 (inactive); in assay [14], 1.71 (inactive).
On to `CCOC(=O)[C@H](CC(C)C)NC(=O)CCC1CC(OC(=O)NCc2cccc3ccccc23)CC2(CCCC(COC(=O)NCCc3ccccc3OC)O2)O1` (stereo not given in full), for which the composite z-score in [1] was 1.28; in [5], 2.96; in assay [7], -0.0505; in assay [8], 0.686; in assay [9], 0.957; in assay [10], -0.0304. Moreover, the composite z-score was 0.766 in [11]; -0.141 in [12]; -0.39 in assay [13]; 1 in [15]; 1.03 in assay [16]; 0.387 in [17]. The composite z-score was 0.866 in [18], 0.555 in [19] and 0.182 in [20]. Also, the z-score in [2] was -0.133 (inactive); in [3], -0.0584 (inactive); in assay [4] it was 0.407 (inactive); in assay [6] it was -0.197 (inactive); in assay [14] it was -0.139 (inactive).
Consider `CC[C@@H](c1ccccc1)n1c(=O)n2n(c1=O)[C@H]1[C@H](O)[C@@H]3O[C@@H]3C(=NOCC(C)C)[C@H]1CC2`, for which the composite z-score in assay [1] was -0.179; in [5] it was 0.543; in assay [7], -0.213; in assay [8], 0.288; in assay [9], 0.586; in assay [10] it was -0.0967. Also, the composite z-score in [11] is 0.315; in [12] it was -0.187; in assay [13] it was -0.532; in assay [15] it was -0.0238; in assay [16], 0.0344; in assay [17], 0.143. The composite z-score in [18] was 0.227; in assay [19] it was 0.202; in assay [20] it was -0.0597. Besides, the z-score is 1.3 (inactive) in [2]; -0.0534 (inactive) in [3]; 1.37 (inactive) in assay [4]; 0.409 (inactive) in [6]; 1.26 (inactive) in assay [14].
As for `CCOC(=O)CCN1C(=O)[C@H]2[C@H]3[C@H](O)[C@H](O)CC(=NOC[C@@H](O)COCc4ccco4)[C@H]3CC[C@H]2C1=O`, the composite z-score in [1] is 1.46; in [5], 0.756; in [7], -0.188; in assay [8], 0.474; in assay [9], 0.921; in assay [10], 0.0649. Further, the composite z-score in assay [11] was 0.413; in [12], 0.0262; in [13] it was -0.5; in [15] it was 0.449; in assay [16] it was 0.596; in assay [17], 0.328. The composite z-score in assay [18] worked out at 0.608; in assay [19], 0.433; in [20] it was 0.0553. In addition, the z-score in [2] was -0.114 (inactive); in assay [3], -3.86 (inactive); in assay [4], -0.86 (inactive); in assay [6], 0.09 (inactive); in assay [14] it was -1.12 (inactive).
